# Experimental data reported in PubChem BioAssay (NCATS).
# “And” between values parts separate entries of the source, which are not always exact repeats. Identical values can stand only once. Results filed as inconclusive are left out. Entries that show only a call come without a potency. The source made the active and inactive calls. Unless noted, the call rests on the fitted dose curve; in most records, active means well fitted curve in the direction sought with a large enough effect; inconclusive means small, poorly fitted or top-dose-only effect, or another doubt; inactive means no such curve, though single readings can be large; an effect the other way counts as inactive or inconclusive.
# What was measured:
# [1] = target: ATP-dependent 6-phosphofructokinase (Trypanosoma brucei brucei) (UniProt O15648); assay: qHTS Assay to Find Inhibitors of T. brucei phosphofructokinase: hit validation (AID 492961);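 further: luminescence reports ADP formed as PFK phosphorylates fructose-6-phosphate with ATP; series mostly up to about 51 µM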
# ATP-dependent 6-phosphofructokinase (Trypanosoma brucei brucei), sequence (O15648 whole entry, looked up): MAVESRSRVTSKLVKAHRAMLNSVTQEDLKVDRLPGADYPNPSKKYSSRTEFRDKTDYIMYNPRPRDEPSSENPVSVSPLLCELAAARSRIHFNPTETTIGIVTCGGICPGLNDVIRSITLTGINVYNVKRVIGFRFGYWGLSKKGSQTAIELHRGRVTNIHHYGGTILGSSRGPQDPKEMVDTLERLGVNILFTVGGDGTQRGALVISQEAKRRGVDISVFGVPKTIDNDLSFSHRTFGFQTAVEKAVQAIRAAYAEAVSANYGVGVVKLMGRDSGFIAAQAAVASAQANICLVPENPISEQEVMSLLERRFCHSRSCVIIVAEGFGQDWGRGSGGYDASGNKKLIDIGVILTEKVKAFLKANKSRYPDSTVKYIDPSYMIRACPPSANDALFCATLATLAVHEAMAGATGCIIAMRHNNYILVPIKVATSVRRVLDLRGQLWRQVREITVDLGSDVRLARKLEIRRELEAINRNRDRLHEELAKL
# In short: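 Percent activity derived from corrected luminescence, normalized between 0x and 1x enzyme controls, then fitted to concentration-response curves. Conditions: 1.25 nM PFK, 0.1 mM ATP, 0.5 mM F6P, 45 min RT.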
# [2] = target: Glucocorticoid receptor (Homo sapiens) (UniProt P04150); assay: qHTS assay for small molecule agonists of glucocorticoid receptor signaling (AID 588532; active means well fitted curve in the direction sought with a large enough effect in the signal ratio, with a control signal flat; the % refers to the signal ratio); conditions: HeLa MMTV-bla, beta-lactamase ratio, agonist, 18 h; stronger effect = higher value; percent of dexamethasone control, DMSO zero
# In short: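 Titration series, up to 92 uM, applied to GRE-bla HeLa cells for 18 h at 37 C. Detection by CCF4 FRET substrate after 2 h at RT.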
# [3] = target: DNA dC->dU-editing enzyme APOBEC-3G (Homo sapiens) (UniProt Q9HC16); assay: qHTS for inhibitors of Vif-A3G interactions: Validation (AID 588379)
# DNA dC->dU-editing enzyme APOBEC-3G (Homo sapiens), sequence (Q9HC16 whole entry, looked up): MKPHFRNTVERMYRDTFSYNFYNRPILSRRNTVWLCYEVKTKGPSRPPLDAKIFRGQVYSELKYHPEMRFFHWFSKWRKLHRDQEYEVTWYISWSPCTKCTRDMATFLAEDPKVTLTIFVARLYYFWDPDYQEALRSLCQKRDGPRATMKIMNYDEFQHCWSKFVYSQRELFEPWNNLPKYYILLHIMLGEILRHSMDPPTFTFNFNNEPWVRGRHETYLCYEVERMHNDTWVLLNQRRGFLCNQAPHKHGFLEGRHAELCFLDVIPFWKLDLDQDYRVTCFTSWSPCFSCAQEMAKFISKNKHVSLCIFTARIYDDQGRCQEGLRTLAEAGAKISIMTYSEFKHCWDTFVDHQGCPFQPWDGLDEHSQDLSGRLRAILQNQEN
# In short: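 Yellow fluorescence (Ex 488, Em 500-530) of Vif-coexpressing HeLa A3G-eYFP cells, scanned by Acumen cytometer, reports blocked A3G degradation. Cells plated at 700/well overnight at 37 deg C before compound addition, then a further overnight compound incubation at 37 deg C.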
# [4] = target: Ubiquitin carboxyl-terminal hydrolase 1 (Homo sapiens) (UniProt O94782); assay: Inhibitors of USP1/UAF1: Pilot qHTS (AID 504865);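 further: rhodamine fluorescence freed from ubiquitin-rhodamine substrate followed over time; top concentration of the series differs between compounds; nearly all actives have a fitted effect of over 35% in size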
# In short: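 Enzyme-free wells gave the negative control, while test wells held 1nM USP1/UAF1 preincubated with compound for 15 min at room temperature. Ub-Rho at 150nM final started the reaction, and fluorescence at 480/540 nm was recorded kinetically.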
# [5] = target: Bile acid receptor (Homo sapiens) (UniProt Q96RI1); assay: qHTS assay for small molecule antagonists of farnesoid X receptor signaling (AID 588526; calls by dose curve)
# In short: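 Concentration-response titrations were fitted to the Hill equation for half-maximal inhibition and maximal response, with data normalised to 50 uM chenodeoxycholic acid and DMSO control wells. Cells: FXR-UAS-bla HEK293T, dialyzed FBS.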
# [6] = target: Estrogen receptor (Homo sapiens) (UniProt P03372); assay: qHTS assay for small molecule antagonists of estrogen receptor alpha signaling (AID 588513; active means well fitted curve in the direction sought with a large enough effect in the signal ratio, with a control signal flat, not every such curve was filed as active; the % refers to the signal ratio)
# Estrogen receptor (Homo sapiens), sequence (P03372 whole entry, looked up): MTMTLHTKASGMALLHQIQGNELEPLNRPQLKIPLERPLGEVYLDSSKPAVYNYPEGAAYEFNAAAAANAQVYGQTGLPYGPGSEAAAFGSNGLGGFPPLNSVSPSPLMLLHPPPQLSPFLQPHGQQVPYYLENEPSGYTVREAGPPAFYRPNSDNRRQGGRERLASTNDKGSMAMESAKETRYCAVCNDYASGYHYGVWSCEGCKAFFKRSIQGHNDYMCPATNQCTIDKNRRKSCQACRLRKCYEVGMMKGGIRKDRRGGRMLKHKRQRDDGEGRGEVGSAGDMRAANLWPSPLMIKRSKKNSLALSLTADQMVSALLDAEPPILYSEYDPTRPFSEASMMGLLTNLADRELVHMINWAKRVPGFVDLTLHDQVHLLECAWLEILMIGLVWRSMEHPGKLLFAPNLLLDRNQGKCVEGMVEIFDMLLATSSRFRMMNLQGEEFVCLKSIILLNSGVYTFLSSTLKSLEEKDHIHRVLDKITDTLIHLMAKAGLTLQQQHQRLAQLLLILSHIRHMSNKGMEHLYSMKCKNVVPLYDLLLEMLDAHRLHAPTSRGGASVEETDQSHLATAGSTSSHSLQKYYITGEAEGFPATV
# In short: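 Antagonist-mode qHTS in ER-alpha-UAS-bla HEK 293 cells: compound titration, 0.5nM estradiol for 18 h, CCF4 fluorescence, Hill-derived IC50.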
# [7] = target: Estrogen receptor (Homo sapiens) (UniProt P03372); assay: qHTS assay for small molecule agonists of estrogen receptor alpha signaling (AID 588514; calls by dose curve; further: nearly all actives have a fitted effect of over 70% in size)
# In short: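 Efficacy is expressed against 20 nM 17-beta-estradiol (100%) and DMSO basal (0%); EC50 from Hill equation. Assay: beta-lactamase reporter in ER-alpha-UAS-bla HEK 293 cells, 18 h compound incubation, CCF4 detection.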
# [8] = target: Androgen receptor (Homo sapiens) (UniProt P10275); assay: qHTS assay for small molecule agonists of androgen receptor signaling (AID 588515; active means well fitted curve in the direction sought with a large enough effect in the signal ratio, with a control signal flat; the % refers to the signal ratio); conditions: AR-UAS-bla HEK293, beta-lactamase ratio, agonist 16 h; stronger effect = higher value
# In short: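 Stimulation of an AR-responsive β-lactamase reporter in GripTite HEK293 cells was measured after 16 h compound exposure at 37 °C, via CCF4 fluorescence after 2 h RT. EC50 from Hill fits, normalized to R1881 at 30 nM.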
# [9] = target: Androgen receptor (Homo sapiens) (UniProt P10275); assay: qHTS assay for small molecule antagonists of androgen receptor signaling (AID 588516; active means well fitted curve in the direction sought with a large enough effect in the signal ratio, with a control signal flat, not every such curve was filed as active; the % refers to the signal ratio)
# In short: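 Compounds tested in titration against 10 nM R1881 in AR-responsive bla reporter HEK 293 cells; CCF4 fluorescence (460/530 nm) after 16 h exposure gave IC50 and efficacy.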
# [10] = Validation screen for small molecules that induce genotoxicity in human embryonic kidney (HEK293T) cells expressing luciferase-tagged ELG1 (AID 493106); further: potency means the concentration at half of the fitted maximal effect
# In short: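 Cells were dispensed at 2,000 per well, then 23 nL compound or DMSO was pinned in. After 16 hr at 37 °C and 5% CO2, ONE-Glo reagent was added. Luciferase activity was measured following 30 min at room temperature.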
# [11] = target: ATPase family AAA domain-containing protein 5 (Homo sapiens) (UniProt Q96QE3); assay: Validation screen for small molecules that inhibit ELG1-dependent DNA repair in human embryonic kidney (HEK293T) cells expressing luciferase-tagged ELG1 (AID 493107);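 further: cells co-treated with the DNA-damaging agent 5-fluorouridine alongside compound; series mostly up to about 46 µM; inhibitors lower the ELG1-luciferase luminescence signal; nearly all actives have a fitted effect of over 70% in size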
# ATPase family AAA domain-containing protein 5 (Homo sapiens), sequence (Q96QE3 whole entry, looked up, the tested form may be a part): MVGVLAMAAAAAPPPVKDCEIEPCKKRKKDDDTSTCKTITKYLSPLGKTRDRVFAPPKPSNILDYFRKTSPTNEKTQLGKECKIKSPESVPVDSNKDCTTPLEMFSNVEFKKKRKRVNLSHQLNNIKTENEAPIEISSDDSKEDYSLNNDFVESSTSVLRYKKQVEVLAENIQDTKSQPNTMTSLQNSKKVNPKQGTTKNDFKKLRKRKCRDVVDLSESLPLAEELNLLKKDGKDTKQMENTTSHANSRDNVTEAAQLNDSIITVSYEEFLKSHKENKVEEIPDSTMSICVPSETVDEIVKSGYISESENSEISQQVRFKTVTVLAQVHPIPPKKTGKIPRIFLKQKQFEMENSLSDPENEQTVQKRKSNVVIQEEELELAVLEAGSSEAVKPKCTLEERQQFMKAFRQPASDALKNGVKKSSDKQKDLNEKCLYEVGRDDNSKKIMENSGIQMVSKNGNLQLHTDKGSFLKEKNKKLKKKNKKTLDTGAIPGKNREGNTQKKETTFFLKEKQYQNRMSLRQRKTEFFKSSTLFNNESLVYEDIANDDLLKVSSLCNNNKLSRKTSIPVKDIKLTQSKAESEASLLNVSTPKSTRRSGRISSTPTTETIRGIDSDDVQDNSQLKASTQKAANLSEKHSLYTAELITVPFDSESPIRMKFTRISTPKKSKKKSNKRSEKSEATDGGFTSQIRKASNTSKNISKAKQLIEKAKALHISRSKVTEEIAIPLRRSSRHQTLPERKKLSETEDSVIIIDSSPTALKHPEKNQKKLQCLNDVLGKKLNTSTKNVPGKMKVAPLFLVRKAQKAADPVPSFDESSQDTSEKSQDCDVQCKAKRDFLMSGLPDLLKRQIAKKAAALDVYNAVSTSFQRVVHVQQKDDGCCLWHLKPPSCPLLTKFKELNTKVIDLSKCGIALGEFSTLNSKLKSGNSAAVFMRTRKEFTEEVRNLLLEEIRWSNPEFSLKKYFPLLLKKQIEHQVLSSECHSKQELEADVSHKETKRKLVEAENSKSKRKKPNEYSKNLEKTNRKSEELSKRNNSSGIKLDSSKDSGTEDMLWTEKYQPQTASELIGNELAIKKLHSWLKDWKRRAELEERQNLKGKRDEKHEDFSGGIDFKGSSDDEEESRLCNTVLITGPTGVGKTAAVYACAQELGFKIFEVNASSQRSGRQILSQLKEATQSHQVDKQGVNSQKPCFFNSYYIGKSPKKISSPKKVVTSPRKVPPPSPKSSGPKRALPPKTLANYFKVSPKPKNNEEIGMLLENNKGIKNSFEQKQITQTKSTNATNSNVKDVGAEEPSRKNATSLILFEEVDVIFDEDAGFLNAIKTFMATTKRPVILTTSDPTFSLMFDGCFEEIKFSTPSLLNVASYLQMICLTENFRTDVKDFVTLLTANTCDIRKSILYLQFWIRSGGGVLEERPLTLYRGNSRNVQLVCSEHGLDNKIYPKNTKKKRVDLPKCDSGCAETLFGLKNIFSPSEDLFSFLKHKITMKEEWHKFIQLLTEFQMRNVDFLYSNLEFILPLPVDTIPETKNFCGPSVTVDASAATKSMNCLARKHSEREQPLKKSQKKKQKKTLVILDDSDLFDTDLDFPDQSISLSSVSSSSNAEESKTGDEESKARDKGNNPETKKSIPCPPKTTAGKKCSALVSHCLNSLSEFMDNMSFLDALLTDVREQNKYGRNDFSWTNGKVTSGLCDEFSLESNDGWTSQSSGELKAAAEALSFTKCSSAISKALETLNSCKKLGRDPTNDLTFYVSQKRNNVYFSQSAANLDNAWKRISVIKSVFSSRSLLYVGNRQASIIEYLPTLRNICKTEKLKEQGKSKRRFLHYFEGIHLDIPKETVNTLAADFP
# In short: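 Cells are dispensed in 1536-well format, then 5-fluorouridine and compound are pinned in. After a 16 hr incubation at 37 °C and 5% CO2, ONE-Glo is added and luciferase measured on a CCD imager.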
# [12] = target: Thyrotropin-releasing hormone receptor (Homo sapiens) (UniProt P34981); assay: qHTS for Small Molecule Agonists and Allosteric Enhancers of Human TRH Receptor: Validation Screen for Agonists (AID 493127;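 active means calcium activation more than 3 SD above the typical response in the agonist read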;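 further: intracellular calcium rise by fluo-8 fluorescence before TRH EC20 addition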); conditions: TRH receptor agonist cell assay; at 2 µM; stronger effect = higher value
# Thyrotropin-releasing hormone receptor (Homo sapiens), sequence (P34981 whole entry, looked up): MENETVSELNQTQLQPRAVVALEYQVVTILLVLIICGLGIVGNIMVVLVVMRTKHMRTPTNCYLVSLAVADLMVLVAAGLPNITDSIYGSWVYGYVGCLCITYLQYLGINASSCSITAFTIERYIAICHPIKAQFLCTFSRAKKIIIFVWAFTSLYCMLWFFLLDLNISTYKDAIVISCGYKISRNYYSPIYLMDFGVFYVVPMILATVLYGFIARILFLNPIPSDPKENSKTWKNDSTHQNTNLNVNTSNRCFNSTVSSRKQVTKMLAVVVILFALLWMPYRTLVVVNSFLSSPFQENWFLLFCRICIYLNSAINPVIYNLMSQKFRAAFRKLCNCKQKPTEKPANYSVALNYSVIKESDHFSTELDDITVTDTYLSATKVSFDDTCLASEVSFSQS
# In short: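 Compounds are added by online pintool to dye-loaded TRHR cells while fluorescence is recorded every second. A rise in calcium signal during the agonist read marks activation; a later 10 nM TRH addition (EC20) serves the separate enhancer mode.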
# [13] = Nrf2 qHTS screen for inhibitors: Validation (AID 493153; active means well fitted inhibition curve with a large enough effect in the main read-out, with a control signal flat, not every such curve was filed as active); conditions: Potency: luciferase luminescence; viability change: measured here: cytotoxicity max response
# In short: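 A549 ARE_Fluc, 5% FBS OPTI-MEM; cpd titration, 18-24 h, 37°C/5% CO2. Read 1: CellTiter-Fluor (Ex 405/Em 525), cytotox. Read 2: luciferase lum, Nrf2 activity.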
# [14] = qHTS for Inhibitors of Cell Surface uPA Generation: Validation Assay (AID 493164);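 further: RAW 264.7 macrophage cells exposed to compound for 18 h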
# In short: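 ATP-Lite luminescence read-out: ATP remains high when uPA activity-dependent LF translocation into the cytoplasm is blocked. RAW 264.7 cells, 18 h compound exposure at 37 C; 7-point titration, 2.45 nM to 38.3 uM final.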
# [15] = Validation screen for small molecules that induce DNA re-replication in SW480 colon adenocarcinoma cells (AID 504364); further: potency means the concentration at half of the fitted maximal effect
# In short: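 Image-based qHTS: compounds were incubated with SW480 cells for 48 hr, nuclei stained with Hoechst, and per-nucleus fluorescence intensity scanned to flag cells with excess DNA content.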
# [16] = target: Phosphoglycerate kinase, glycosomal (Trypanosoma brucei brucei) (UniProt P07378); assay: qHTS Validation Assay to Find Inhibitors of Phosphoglycerate Kinase (AID 504547); further: potency means the concentration at half of the fitted maximal effect
# Phosphoglycerate kinase, glycosomal (Trypanosoma brucei brucei), sequence (P07378 whole entry, looked up): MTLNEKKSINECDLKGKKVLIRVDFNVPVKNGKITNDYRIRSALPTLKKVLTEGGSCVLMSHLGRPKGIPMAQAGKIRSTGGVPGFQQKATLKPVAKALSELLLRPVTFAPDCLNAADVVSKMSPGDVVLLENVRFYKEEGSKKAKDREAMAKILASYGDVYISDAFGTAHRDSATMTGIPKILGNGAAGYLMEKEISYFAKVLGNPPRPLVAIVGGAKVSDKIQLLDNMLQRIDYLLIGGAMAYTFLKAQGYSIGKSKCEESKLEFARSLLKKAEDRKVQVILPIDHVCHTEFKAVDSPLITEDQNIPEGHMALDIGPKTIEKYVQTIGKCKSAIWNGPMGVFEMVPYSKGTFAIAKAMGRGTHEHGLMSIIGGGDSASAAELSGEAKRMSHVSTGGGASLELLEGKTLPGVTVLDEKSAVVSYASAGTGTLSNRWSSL
# In short: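 In TEA buffer (100mM, pH 7.6) containing 5mM MgCl2 and 0.01% Tween-20, the GAPDH-coupled PGK reaction proceeded for 60 minutes at room temperature before a single luminescence reading using Kinase-Glo Plus.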
# [17] = target: phosphoglycerate mutase (Leishmania major) (UniProt Q4Q090); assay: qHTS Validation Assay to Find Inhibitors of Phosphoglycerate Mutase (AID 504548); conditions: Potency: inhibition qHTS; further: series mostly up to about 58 µM
# phosphoglycerate mutase (Leishmania major), sequence (Q4Q090 1-553): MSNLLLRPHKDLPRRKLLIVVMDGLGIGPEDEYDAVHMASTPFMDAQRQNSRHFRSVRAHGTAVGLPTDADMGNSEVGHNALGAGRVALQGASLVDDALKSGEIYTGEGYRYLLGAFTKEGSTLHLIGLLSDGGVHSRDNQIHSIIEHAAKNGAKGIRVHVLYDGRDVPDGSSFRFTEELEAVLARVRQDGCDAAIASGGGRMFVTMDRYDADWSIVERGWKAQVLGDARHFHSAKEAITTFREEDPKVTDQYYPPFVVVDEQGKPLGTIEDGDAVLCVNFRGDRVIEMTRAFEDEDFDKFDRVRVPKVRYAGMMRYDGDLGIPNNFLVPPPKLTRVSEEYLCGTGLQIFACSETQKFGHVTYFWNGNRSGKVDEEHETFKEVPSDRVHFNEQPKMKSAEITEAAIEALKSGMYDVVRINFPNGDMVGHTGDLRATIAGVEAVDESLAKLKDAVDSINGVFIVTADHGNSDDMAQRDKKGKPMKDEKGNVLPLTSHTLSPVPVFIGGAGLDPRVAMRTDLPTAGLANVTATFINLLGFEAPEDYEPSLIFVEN
# In short: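 Lm PGAM at 1.25 nM final with substrate in 100 mM TEA pH 7.6, 5 mM MgCl2, 0.01% Tween-20; 45 min at room temperature. Kinase-GloPlus added, 10 min, end-point luminescence read.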
# [18] = target: Peptidyl-prolyl cis-trans isomerase NIMA-interacting 1 (Homo sapiens) (UniProt Q13526); assay: qHTS Validation Assay to Find Inhibitors of Pin1 (AID 504536; active means well fitted inhibition curve with a large enough effect in the polarisation, with a control signal flat, not every such curve was filed as active; the % refers to the polarisation)
# Peptidyl-prolyl cis-trans isomerase NIMA-interacting 1 (Homo sapiens), sequence (Q13526 whole entry, looked up): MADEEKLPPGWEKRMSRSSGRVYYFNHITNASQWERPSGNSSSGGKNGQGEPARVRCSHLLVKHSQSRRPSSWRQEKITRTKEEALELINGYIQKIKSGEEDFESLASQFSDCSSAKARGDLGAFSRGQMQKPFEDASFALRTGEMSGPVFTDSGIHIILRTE
# In short: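 Fluorescence polarization competition: compounds (titration) displace HiFluor-488-labeled Pin1-1b peptide from Pin1 (0.3 uM final) in pH 7.5 HEPES buffer with DTT, 10 min at room temperature; %Activity normalized to no-enzyme wells, curves fitted.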
# [19] = qHTS for Inhibitors of ATXN expression: Validation (AID 588378); further: series mostly up to about 57 µM; nearly all actives have a fitted effect of over 75% in size
# In short: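 After a 2 h attachment and 24 h compound incubation, HEK293-ATXN2-FFLuc wells are read for fluorescence at 405 nm excitation/525 nm emission as a viability measure, then for Bright-Glo luminescence reflecting ATXN2 expression.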
compound,measurement,setting,value
CCCCC(CC)COC(=O)C(C#N)=C(c1ccccc1)c1ccccc1 (stereo not given),outcome,[1],inactive
same,activation,[2],-1.93% (inactive)
COC(=O)C1=C(C)NC(C)=C(C(=O)OC(C)C)C1c1cccc2nonc12 (stereo not given),outcome,[3],inactive
Nc1nc(Cl)nc2c1ncn2[C@H]1C[C@H](O)[C@@H](CO)O1,Potency,[4],inactive
same,outcome,[5],inactive
same,activation,[2],-6.36% (inactive)
c1ccc2[nH]c(-c3cscn3)nc2c1,outcome,[6],inactive
same,outcome,[7],inactive
same,activation,[8],7.31% (inactive) and -15.4% (inactive)
same,outcome,[5],inactive
same,activation,[2],-3.88% (inactive) and -4.87% (inactive)
Cc1ccc(C)c(OCCCC(C)(C)C(=O)O)c1,Potency,[4],inactive
same,outcome,[6],inactive
same,outcome,[7],inactive
same,activation,[8],4.9% (inactive) and 2.29% (inactive)
same,outcome,[9],inactive
same,outcome,[5],inactive
O=c1c(O)c(-c2cc(O)c(O)c(O)c2)oc2cc(O)cc(O)c12,Potency,[10],inactive
same,outcome,[11],inactive
same,activation,[12],1.38% (inactive)
same,Potency,[13],inactive
same,viability change,[13],-7.68%
same,outcome,[14],inactive
same,Potency,[15],inactive
same,Potency,[16],3.01 µM (active)
same,Potency,[17],inactive
same,outcome,[3],inactive
CCOC(=O)C1=C(O)C(=O)N(Cc2ccccc2)C1,outcome,[3],inactive
O=C(NCC1CCCCN1)c1cc(OCC(F)(F)F)ccc1OCC(F)(F)F (stereo not given),activation,[12],-4.44% (inactive)
same,Potency,[15],inactive
same,Potency,[4],inactive
COc1c2occc2cc2ccc(=O)oc12,outcome,[3],inactive
same,outcome,[5],inactive
same,activation,[2],1.93% (inactive) and -3.63% (inactive)
C[C@]12CCC(=O)C=C1CC[C@@H]1[C@H]2[C@@H](O)C[C@@]2(C)[C@H]1CC[C@]2(O)C(=O)CO,outcome,[1],inactive
same,Potency,[4],inactive
CS(=O)(=O)OCCCCOS(C)(=O)=O,outcome,[1],inactive
same,outcome,[6],inactive
same,outcome,[7],inactive
CCCc1cc(=O)[nH]c(=S)[nH]1,outcome,[1],inactive
same,outcome,[6],inactive
same,outcome,[7],inactive
CCN(CCO)CCCC(C)Nc1ccnc2cc(Cl)ccc12 (stereo not given),outcome,[1],inactive
same,Potency,[4],inactive
CN(C)CCCC1(c2ccc(F)cc2)OCc2cc(C#N)ccc21 (stereo not given),Potency,[10],inactive
same,outcome,[11],inactive
same,activation,[12],3.31% (inactive)
same,Potency,[13],inactive
same,viability change,[13],6.56%
same,outcome,[14],inactive
same,Potency,[15],inactive
same,outcome,[18],inactive
same,Potency,[16],inactive
same,Potency,[17],inactive
same,Potency,[4],inactive
O=C(NCCO[N+](=O)[O-])c1cccnc1,outcome,[1],inactive
same,outcome,[3],inactive
C=CCc1cc(OC)c(O)c(C(=O)NCCO)c1,outcome,[1],inactive
same,Potency,[4],inactive
N[C@@H](Cc1cc(I)c(Oc2cc(I)c(O)c(I)c2)c(I)c1)C(=O)O,outcome,[1],inactive
same,activation,[2],-13.7% (inactive)
CCN(CC)C(=S)SSC(=S)N(CC)CC,Potency,[10],18.3 µM (active)
same,activation,[12],4% (inactive)
same,Potency,[13],inactive
same,viability change,[13],1.38%
same,outcome,[14],inactive
same,Potency,[15],0.206 µM (active)
same,outcome,[18],inactive
same,Potency,[16],inactive
same,Potency,[17],inactive
same,Potency,[4],inactive
same,outcome,[6],inactive
same,outcome,[7],inactive
same,activation,[8],6.34% (inactive)
same,outcome,[9],inactive
same,activation,[2],3.99% (inactive)
CCC1=C(C)CN(C(=O)NCCc2ccc(S(=O)(=O)NC(=O)NC3CCC(C)CC3)cc2)C1=O (stereo not given),Potency,[4],inactive
COc1cc2nc(N3CCN(C(=O)C4CCCO4)CC3)nc(N)c2cc1OC (stereo not given),Potency,[10],inactive
same,outcome,[11],inactive
same,activation,[12],0.562% (inactive)
same,Potency,[13],inactive
same,viability change,[13],-1.63%
same,outcome,[14],inactive
same,Potency,[15],inactive
same,outcome,[18],inactive
same,Potency,[16],inactive
same,Potency,[17],inactive
same,Potency,[19],inactive
CCCOc1ccc2nc(NC(=O)OC)[nH]c2c1,Potency,[4],inactive
CCC[C@@H]1C[C@@H](C(=O)N[C@@H]([C@H]2O[C@H](SC)[C@H](O)[C@@H](O)[C@H]2O)[C@@H](C)O)N(C)C1,outcome,[1],inactive
same,Potency,[4],inactive
CN(C)CCc1c[nH]c2ccc(Cn3cncn3)cc12,outcome,[1],inactive
same,Potency,[4],inactive
Cc1cc2cc3c(C)cc(=O)oc3c(C)c2o1,outcome,[1],inactive
same,Potency,[4],inactive
CC(=O)Nc1ccc(O)cc1,outcome,[3],inactive
COc1cc(OC)c(C(=O)CCCN2CCCC2)c(OC)c1,outcome,[1],inactive
same,activation,[8],8.09% (inactive)
same,outcome,[9],inactive
same,activation,[2],4.51% (inactive)
